SMILES strings stand for the structures. Results filed as inconclusive are left out. The source made the active and inactive calls. Calls follow the shape of the dose curve; as a rule, active = well fitted curve in the direction sought with a large enough effect in the repeat runs; inconclusive = weak or mixed curves; inactive = no such curve, though single readings can be large; an effect the other way counts as inactive or inconclusive.

Test [1] can be described thus: Caspase-3/7 induction in HepG2 cells by small molecules, qHTS assay (AID 1346978). Also: nearly all actives have a fitted effect of over 15% in size. The note with it: HepG2 caspase-3/7 activation, Caspase-Glo luminescence, 17 h; series mostly up to 92.4 µM. In a few lines:
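Wild-type HepG2 cells, 2,000/well, settled 5 hr at 37 C and 5% CO2, then compound-treated for 17 hr; caspase-3/7 activity read by luminescent Caspase-Glo 3/7 after 30 min at room temperature.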

Test [2] can be described thus: Caspase-3/7 induction in CHO-K1 cells by small molecules, qHTS assay (AID 1346980). Also: nearly all actives have a fitted effect of over 15% in size. The settings on record: CHO-K1 caspase-3/7 induction, Caspase-Glo luminescence, 17 h; series mostly up to 92.4 µM. In a few lines:
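Wild-type CHO-K1 cells exposed to compounds for 17hr at 37 C, 5% CO2. Caspase-3/7 activity then measured by Caspase-Glo 3/7 luminescence after 30min at room temperature.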

The target of test [3] is Cytochrome P450 2D6 (Homo sapiens) (UniProt P10635). Description: Cytochrome P450 Family 2 Subfamily D Member 6 (CYP2D6) small molecule antagonists: luciferase reporter qHTS assay (AID 1671196). Also: nearly all actives have a fitted effect of over 50% in size. Also: potency is read from the fitted curve at half-maximal effect. The note with it: P450-Glo CYP2D6 enzyme assay, luciferin luminescence, 1 h; series mostly up to 115 µM. In a few lines: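 Luminescence (RLU), read 20 min after detection reagent, indicated CYP2D6 conversion of proluciferin to luciferin during a 1 h NADPH-dependent reaction at room temperature.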
Sequence of Cytochrome P450 2D6 (Homo sapiens) (P10635 whole entry, looked up): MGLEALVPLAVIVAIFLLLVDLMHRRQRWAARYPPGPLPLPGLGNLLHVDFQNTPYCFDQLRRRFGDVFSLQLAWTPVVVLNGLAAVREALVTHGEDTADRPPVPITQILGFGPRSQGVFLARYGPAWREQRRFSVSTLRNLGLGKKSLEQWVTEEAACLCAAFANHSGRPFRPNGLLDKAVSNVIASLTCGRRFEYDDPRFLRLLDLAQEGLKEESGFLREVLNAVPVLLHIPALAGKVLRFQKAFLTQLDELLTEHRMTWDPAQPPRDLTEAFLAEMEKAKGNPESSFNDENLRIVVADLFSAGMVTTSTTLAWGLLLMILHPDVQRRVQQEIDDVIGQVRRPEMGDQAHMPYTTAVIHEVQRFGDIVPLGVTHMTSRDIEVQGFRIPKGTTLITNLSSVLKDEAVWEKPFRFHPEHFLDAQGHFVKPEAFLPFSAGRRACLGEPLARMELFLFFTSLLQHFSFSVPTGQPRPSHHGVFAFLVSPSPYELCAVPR

Test [4] is described as follows: Caspase-3/7 induction in HepG2 cells by small molecules, qHTS cell viability counter screen (AID 1346981). Also: nearly all actives have a fitted effect of over 30% in size. The note with it: CellTiter-Fluor fluorescence, 17 h; series mostly up to 92.4 µM. A digest of the protocol:
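Multiplexed with the caspase-3/7 assay: HepG2 cells, 16 hr compound treatment, CellTiter-Fluor viability detection by fluorescence.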

For test [5], the target named is Nuclear receptor subfamily 1 group I member 2 (Homo sapiens) (UniProt O75469). Description: Human pregnane X receptor (PXR) small molecule agonists, qHTS assay (AID 1346982). Also: nearly all actives have a fitted effect of over 35% in size. Also: potency is read from the fitted curve at half-maximal effect. The settings on record: PXR-Luc HepG2, CYP3A4 luciferase reporter, 24 h; series mostly up to 92.4 µM. In a few lines: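 We seeded PXR-Luc HepG2 cells in assay medium containing 5% charcoal-stripped FBS, added compounds 5 hr later, incubated 24 hr, and read luminescence with ONE-Glo reagent.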
Sequence of Nuclear receptor subfamily 1 group I member 2 (Homo sapiens) (O75469 whole entry, looked up): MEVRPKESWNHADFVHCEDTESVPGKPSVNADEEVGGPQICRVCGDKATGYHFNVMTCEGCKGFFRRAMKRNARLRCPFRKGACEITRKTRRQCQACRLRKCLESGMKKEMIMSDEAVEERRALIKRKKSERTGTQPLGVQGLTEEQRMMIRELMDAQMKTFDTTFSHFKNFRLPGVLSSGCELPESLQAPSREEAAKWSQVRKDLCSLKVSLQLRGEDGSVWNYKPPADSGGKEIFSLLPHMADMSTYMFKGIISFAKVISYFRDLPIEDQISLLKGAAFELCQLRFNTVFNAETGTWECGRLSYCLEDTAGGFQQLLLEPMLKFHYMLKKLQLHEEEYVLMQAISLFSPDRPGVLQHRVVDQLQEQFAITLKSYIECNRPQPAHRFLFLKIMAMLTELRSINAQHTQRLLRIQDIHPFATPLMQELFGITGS

Test [6] can be described thus: Caspase-3/7 induction in CHO-K1 cells by small molecules, qHTS cell viability counter screen (AID 1346979). Also: nearly all actives have a fitted effect of over 35% in size. Also: potency is read from the fitted curve at half-maximal effect. The settings on record: CellTiter-Fluor fluorescence, 17 h; series mostly up to 92.4 µM. A digest of the protocol:
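Multiplexed with Caspase-Glo 3/7 in CHO-K1 cells, this counter screen added CellTiter-Fluor after 16hr of compound exposure and recorded fluorescence 1hr later.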

Test [7] addresses Nuclear receptor subfamily 1 group I member 2 (Homo sapiens) (UniProt O75469). Description: CYP3A4 induction through human pregnane X receptor (PXR) by small molecules, qHTS assay (AID 1346984). Also: nearly all actives have a fitted effect of over 40% in size. The note with it: DPX-2 HepG2 PXR, CYP3A4-luciferin luminescence, 24 h; series mostly up to 46.1 µM. A digest of the protocol: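 qHTS, concentration-response format: HepG2 DPX-2 line, PXR/CYP3A4-luc. Exposure 24 h, 37C. Substrate Luciferin-IPA 3uM final, 3 h. Detection One-Glo, 30 min RT.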

Test [8] has the same target. As to the kind of experiment: Human pregnane X receptor (PXR) activation by small molecules, qHTS assay (AID 1346985). Also: nearly all actives have a fitted effect of over 40% in size. The note with it: DPX-2 HepG2 CYP3A4-luciferase, 24 h; series mostly up to 38.3 µM. A digest of the protocol:
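DPX-2 cells (HepG2 co-transfected with a PXR response element and a CYP3A4-promoter luciferase construct) were seeded at 2,000 per well, rested 5 hr at 37C, then exposed to DMSO-dissolved compounds for 24 hr. Activation was read as luciferase luminescence.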

On to `CN1CCC(N(Cc2cccs2)c2ccccc2)CC1`, for which the Potency result in test [1] and in test [2] was “inactive” in each case. Further, in test [3], the Potency was 0.436 µM (active).

Turning to `O=C(Nc1ccc(S(=O)(=O)N2CCOCC2)cc1)c1cc(Cl)ccc1NS(=O)(=O)c1ccc(Cl)s1`, the Potency result in test [1], in test [2], in test [4] and in test [3] was “inactive” each time. The Potency in test [5] was 9.44 µM (active).

Consider `NC(=O)C(c1ccccc1)(c1ccccc1)[C@@H]1CCN(CCc2ccc3c(c2)CCO3)C1`, for which the Potency entry in test [1], in test [6], in test [2] and in test [4] was “inactive” each time. In addition, in test [3], the Potency was 0.389 µM (active).

Regarding `CCCCCCCCCCCCCCCCCCOS(=O)(=O)O`, the Potency entry in test [1], in test [2] and in test [4] was “inactive” in each case.

`CN1CCN(C(c2ccccc2)c2ccccc2)CC1`: the Potency entry in test [1], in test [6], in test [2], in test [4], in test [5] and in test [7] was “inactive” each time. Besides, the Potency result in test [8] was “inactive”.

In the case of `COc1cc2nc(N(C)CCCNC(=O)C3CCCO3)nc(N)c2cc1OC` (centres undefined), the Potency entry in test [1], in test [2], in test [4], in test [7] and in test [8] was “inactive” throughout. Moreover, the Potency in test [6] was 21.1 µM (active).

As for `CCc1c(C(=O)NN2CCCCC2)nn(-c2ccc(Cl)cc2Cl)c1-c1ccc(Br)cc1`, the Potency result in test [1], in test [2] and in test [3] was “inactive” each time. For the same compound, the Potency in test [6] is 27.3 µM (active); in test [5], 48.6 µM (active).

These data come from PubChem BioAssay (Tox21).
